Compound activity from PubChem.
Menin-MLL FL inh: inhibitors of human menin-MLL interaction, wild-type MLL peptide; Fluorescence polarization, fluorescein-MLL peptide displacement from menin; FP activity change, % at 61.4 µM; 290,000 tested, under 10 active; AID 1766; active = well fitted curve in the direction sought with a large enough effect in the polarisation, not every such curve was filed as active; inconclusive = small, poorly fitted or top-dose-only effect, or effect the other way, or a change in a side signal; inactive = no such curve, though single readings can be large or run the other way; the % refers to the polarisation; note: % of control where 0% means no effect
Menin-MLL TR inh: displaces Texas Red mutant MLL peptide from human menin; O00255; Menin + Texas Red MLL mutant peptide, fluorescence polarization; Potency, µM (titrated, usually from 61.6 µM), for the others: top-dose FP activity change, negative = inhibition, usual class: inhibitors; 270,000 tested, 0.23% active; active = well fitted inhibition curve with a large enough effect in the polarisation, with a control signal flat, not every such curve was filed as active; inconclusive = small, poorly fitted or top-dose-only effect, or effect the other way, or a change in a side signal; inactive = no such curve, though single readings can be large or run the other way; the % refers to the polarisation; note: potency is the fitted concentration of half-maximal effect; % of control where 0% means no effect
MLL CXXC-DNA inh: blocks binding of human MLL CXXC domain to DNA; Q03164; MLL-CXXC / FITC-HOXA9 DNA fluorescence polarization; Potency, µM (top dose mostly 115 µM), without a hit: at the highest dose activity change, negative = inhibition, actives largely listed as inhibitors; 290,000 tested, 0.037% active; active = well fitted inhibition curve with a large enough effect in the polarisation, with a control signal flat, not every such curve was filed as active; inconclusive = small, poorly fitted or top-dose-only effect, or effect the other way, or a change in a side signal; inactive = no such curve, though single readings can be large or run the other way; the % refers to the polarisation; note: potency is the fitted concentration of half-maximal effect
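Fluorescence polarization: 7 uM MLL-CXXC (stock) preincubated 5 min with compounds, then 50 nM fluorescein-HOX-A9 DNA (stock) added; 30 min ambient. Buffer 50 mM Tris-HCl pH 7.5, 50 mM NaCl, 1 mM DTT, 0.05% BSA.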
p53 reactivator: restores transcriptional activity of mutant p53 | H1299 p53-A138V BP100-luciferase reporter, luminescence, 24 h | Potency, µM (series often up to 92.2 µM), inactives show at the top dose activity change, positive = activation, hits mostly activators | 320,000 tested, 0.063% active | AID 504706; active = well fitted activation curve with a large enough effect; inconclusive = small, poorly fitted or top-dose-only effect; inactive = no such curve, though single readings can be large or run the other way; note: potency is the fitted concentration of half-maximal effect; % of control where 0% means no effect; nearly all actives have a fitted effect of over 45% in size
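p53-null H1299 cells stably carrying temperature-sensitive p53-A138V and a BP100-luciferase reporter were pinned with compounds (4-point, 1:5 series) and held 24 hrs at 37 deg C. Luminescence was read 10 min after detection reagent.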
ClpP mod: qHTS Assay for Activators of ClpP; ATP-dependent Clp protease proteolytic subunit (Bacillus subtilis (strain 168)), P80244; purified B. subtilis ClpP, FRET peptide cleavage, 20 min; Potency, µM (titrated, usually from 57.5 µM), for inactives: at the top dose activity change, negative = active; 340,000 tested, 1.9% active; active = well fitted falling curve with a large enough effect; inconclusive = small, poorly fitted or top-dose-only effect; inactive = no such curve, though single readings can be large or run the other way; note: potency is the fitted concentration of half-maximal effect; the source files actives as falling curves though it sought activators and does not explain the sign; nearly all actives have a fitted effect of over 65% in size
Target sequence (P80244 whole entry, looked up): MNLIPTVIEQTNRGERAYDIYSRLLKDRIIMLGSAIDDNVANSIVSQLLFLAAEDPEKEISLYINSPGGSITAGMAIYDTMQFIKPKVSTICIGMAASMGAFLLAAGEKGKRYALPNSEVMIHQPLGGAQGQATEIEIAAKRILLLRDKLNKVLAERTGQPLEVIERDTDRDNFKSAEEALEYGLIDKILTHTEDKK
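Purified B. subtilis ClpP, 10 microg/mL final in Tris/HCl pH8 with KCl, BSA, glycerol and Tween-20, cleaved an Abz/nitrotyrosine-quenched decapeptide. Fluorescence (ex 320, em 430) was read at 0 and 20 min at room temperature. Delta was normalized to 5.8 microM ADEP and DMSO/no-enzyme controls.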
Active calls of the source: *; ! = not confirmed by another sample; [ ] = dose if it differs, or a comment. This excerpt belongs to a sample that is enriched for hits.

For C=COC(=O)/C=C/C the results were Menin-MLL FL inh 3.1 and Menin-MLL TR inh -2.4%.
Screening NCC(=O)c1c[nH]c2ccccc12 returned ClpP mod -4.9%.
COc1cc(C(=O)O[C@H]2C/C(C)=C/CC/C(C)=C/[C@@H](O)C2C(C)C)ccc1O (stereo not given in full) was read as Menin-MLL FL inh 4.4 and Menin-MLL TR inh 25.4%.
Screening Cc1ccccc1NC(NC(=O)c1cccs1)C(Cl)(Cl)Cl (stereo not given) returned Menin-MLL FL inh 6.1, Menin-MLL TR inh inconclusive, MLL CXXC-DNA inh 1.8%, p53 reactivator -2.0% and ClpP mod 25.1µM*.
Screening COc1cccc(CNc2nc3nc(C)cc(C)n3n2)c1 returned Menin-MLL FL inh 1.8, Menin-MLL TR inh 13.6%, MLL CXXC-DNA inh 4.6%, p53 reactivator 15.3% and ClpP mod 20µM*.
`CN(C)c1ccc(NC(=O)N2CCOCC2)cc1` gave Menin-MLL FL inh 0.1, Menin-MLL TR inh 20µM*, MLL CXXC-DNA inh 6.3%, p53 reactivator inconclusive and ClpP mod -2.5%.
COc1cc2c(cc1OC)-c1cc(NC3CCCC3)nc(=O)n1CC2 was read as Menin-MLL FL inh 4.0, Menin-MLL TR inh -15.7%, MLL CXXC-DNA inh -1.9%, p53 reactivator -8.8% and ClpP mod 31.6µM*.
c1ccc(-n2nnnc2SCc2cn3cccnc3n2)cc1 was read as Menin-MLL FL inh -10.4, Menin-MLL TR inh -7.2%, MLL CXXC-DNA inh 4.0%, p53 reactivator 6.3% and ClpP mod 25.1µM*.
`CCOC(=O)N1CCN(C(=O)c2cc(-c3ccc(OCC)cc3)nc3ccccc23)CC1` gave Menin-MLL FL inh 0.2, Menin-MLL TR inh -5.7%, MLL CXXC-DNA inh 2.5%, p53 reactivator inconclusive and ClpP mod 28.2µM*.
Screening O=C(CCOc1ccccc1)NO returned ClpP mod -1.3%.
Screening COc1ccc2cc3c(N)nn(C(=O)c4ccccc4[N+](=O)[O-])c3nc2c1 returned Menin-MLL FL inh -3.2, Menin-MLL TR inh 0.3%, MLL CXXC-DNA inh -5.8%, p53 reactivator -1.4% and ClpP mod 28.2µM*.
COc1ccc(CN(Cc2cc3cc(OC)c(OC)cc3[nH]c2=O)C(=O)NC2CCCCC2)cc1 was read as Menin-MLL FL inh 3.1, Menin-MLL TR inh -14.9%, MLL CXXC-DNA inh 7.5%, p53 reactivator 4.3% and ClpP mod -28.5%.
`Cc1ccc(C2C3CN(C(C)C)CC=C3C(C#N)=C(N)C2(C#N)C#N)cc1` (stereo not given) gave Menin-MLL FL inh inconclusive, Menin-MLL TR inh -23.5%, MLL CXXC-DNA inh inconclusive, p53 reactivator -4.8% and ClpP mod 20µM*.
C=CC(=O)N1C(=O)c2ccccc2S1(=O)=O was read as Menin-MLL FL inh 0.0 and Menin-MLL TR inh -6.4%.
`Cn1cc(/C=C/c2ccc3ccccc3n2)c2ccccc21` gave ClpP mod -6.9%.
For COC(=O)C1=C(C)NC2=C(C(=O)CCC2)C1c1cccs1 (stereo not given) the results were Menin-MLL FL inh 4.4, Menin-MLL TR inh 4.0%, MLL CXXC-DNA inh -3.6% and p53 reactivator -15.4%.
CC1=C(C(=O)OCC2CCCO2)C(c2ccc(C)cc2)C2=C(CCCC2=O)N1 (stereo not given) was read as Menin-MLL FL inh 1.2, Menin-MLL TR inh -2.8%, MLL CXXC-DNA inh 7.0% and p53 reactivator -3.2%.
Screening Cc1cc2n(n1)C(c1ccc3c(c1)OCO3)Nc1ccccc1-2 (stereo not given) returned Menin-MLL FL inh -0.6, Menin-MLL TR inh 16.5%, MLL CXXC-DNA inh -0.2%, p53 reactivator -6.1% and ClpP mod inconclusive.
COc1ccc(-c2nc(CSCC(=O)NCc3ccc4c(c3)OCO4)c(C)o2)cc1OC was read as Menin-MLL FL inh 12.4, Menin-MLL TR inh -16.7%, MLL CXXC-DNA inh 20.1%, p53 reactivator 9.0% and ClpP mod -15.3%.
`CCOc1ccc(-c2cc(C(=O)N3CCCC3)c3ccccc3n2)cc1` gave MLL CXXC-DNA inh -2.8%, p53 reactivator -2.5% and ClpP mod 14.1µM*.
CCCCCNC(=O)C(CCc1ccccc1)n1c(=O)c(-c2cc3ccccc3[nH]2)nc2ccccc21 (stereo not given) was read as ClpP mod 32.6%.
CCOC(=O)C(C)Sc1nc(-c2cccs2)ccc1C#N (stereo not given) was read as Menin-MLL FL inh 10.9, Menin-MLL TR inh inconclusive, MLL CXXC-DNA inh 0.5%, p53 reactivator inconclusive and ClpP mod 12.6µM*.
`COC(=O)CCC(=O)Nc1sc2c(c1C#N)CCCC2` gave Menin-MLL FL inh 3.0, Menin-MLL TR inh -1.5%, MLL CXXC-DNA inh 9.3%, p53 reactivator 2.6% and ClpP mod 28.2µM*.
For CCOP(=O)(OCC)c1nc(-c2ccccc2)oc1N1CCCCC1 the results were Menin-MLL FL inh 3.7, Menin-MLL TR inh 31.6µM*, MLL CXXC-DNA inh 6.8%, p53 reactivator -0.2% and ClpP mod 4.2%.
For CCCCC1(CC(=O)OC)C(=O)N(c2ccccc2)N(c2ccccc2)C1=O the results were Menin-MLL FL inh 7.1, Menin-MLL TR inh -11.9%, MLL CXXC-DNA inh -3.2%, p53 reactivator -4.8% and ClpP mod 28.2µM*.
Screening CC1(C)Cc2c(c(-c3ccco3)nc3sc4c(NCC5CCCO5)ncnc4c23)CO1 (stereo not given) returned Menin-MLL FL inh 6.8, Menin-MLL TR inh -10.1%, MLL CXXC-DNA inh 21.7%, p53 reactivator -19.0% and ClpP mod 15.8µM*.
For Cc1cc(C)cc(NC(=S)N(CCN(C)C)C(C)c2cccnc2)c1 (stereo not given) the results were Menin-MLL FL inh -2.6, Menin-MLL TR inh 0.3%, MLL CXXC-DNA inh -0.8% and p53 reactivator 2.2%.
`CC(C)CNS(=O)(=O)c1ccc(NC(=O)Cn2nc(-c3ccc(F)cc3)ccc2=O)cc1` gave Menin-MLL FL inh 2.8, Menin-MLL TR inh 16.6%, MLL CXXC-DNA inh 6.4%, p53 reactivator -7.5% and ClpP mod 28.2µM*.
CNC(=O)COC(=O)c1cc2c(C)nn(-c3ccc(F)cc3)c2s1 was read as Menin-MLL FL inh 2.2, Menin-MLL TR inh -14.3%, MLL CXXC-DNA inh 5.1%, p53 reactivator 1.1% and ClpP mod 35.5µM*.
Screening CCCNC(=O)c1ccccc1NS(=O)(=O)c1ccc(OC)c(OC)c1 returned Menin-MLL FL inh 5.2, Menin-MLL TR inh -4.6%, MLL CXXC-DNA inh 3.1%, p53 reactivator -0.1% and ClpP mod 31.6µM*.
COc1ccc2nc(N3C(=O)CC(C(C)c4ccccc4)C3=O)sc2c1 (stereo not given) was read as Menin-MLL FL inh 8.0, Menin-MLL TR inh -14.5%, MLL CXXC-DNA inh 5.8%, p53 reactivator 3.7% and ClpP mod 28.2µM*.
`COc1ccccc1CC(=O)Nc1ccc(Cl)cc1C(=O)O` gave Menin-MLL FL inh 0.1, Menin-MLL TR inh 22.3%, MLL CXXC-DNA inh -7.3% and p53 reactivator -0.8%.
Screening Cc1nn(-c2ccc(F)cc2)c2sc(C(=O)N3CCCCCC3)cc12 returned Menin-MLL FL inh 3.4, Menin-MLL TR inh -4.3%, MLL CXXC-DNA inh 3.5%, p53 reactivator 11.0% and ClpP mod -1.5%.
Screening O=C1C2=CC[C@H]3C(=O)N(C[C@@H]4CCCO4)C(=O)[C@@H]3[C@@H]2[C@H](O)[C@@H]2O[C@H]12 returned Menin-MLL FL inh -23.4[11.7 µM] and Menin-MLL TR inh 10.5%[11.7 µM].
